# According to the supplement of paper PMC8728848:
# This is one part of a sample in which the strongest signals are shown more often than they occur.
# B1: LlpA (Burkholderia cenocepacia) (protein)
# chain: MGSSHHHHHHSSGLVPRGSHKILGSNETLSAGNVVYSDNGQYHLAMQTDGNLVVYGPTGAVWQSQTSGSGGNRAVMQGDGNLVIYRADNTAAWSSKTAHPGAFLAVQDDGNVVIYWPRPAWASNTSDPATQQSAESKYLASGSTMSAGQTVTVAQYMLVFQADGNLVLYKNGGNPIWSTGTQGKGATYAVMQSDGNFVIYAGSTALWSTKTNGANGAQLVLQSDGNLVIYAPTAAWSTKFGLVTAPTSTSTSNNGPGSGICVGVCPPHPLNGNPFSPVGVGTTGLGFPTPGYPGAAF
# Legend:
# Test in all cases: glycan array binding signal (z-score within array); higher = stronger binding
# Conditions in all cases: glycan notation: IUPAC condensed, linker removed
# Gal6S(b1-3)GlcNAc6S = biological target: Gal6S(b1-3)GlcNAc6S
# How it was run: (§1)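 The Consortium for Functional Glycomics database supplied 3228 glycan arrays, of which those lacking an available protein sequence were dropped. The binding signal, a within-array Z-score, was averaged across arrays of the same protein sequence and across linkers. Negative scores can be read as non-binding.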
# [1] = biological target: GalNAc(a1-3)GalNAc(b1-3)Gal(a1-4)Gal(b1-4)GlcNAc
# How it was run: as §1
# [2] = biological target: Glc(a1-6)Glc(a1-6)Glc(a1-6)Glc
# How it was run: as §1
# [3] = biological target: GlcNAc(b1-2)Man(a1-3)[GlcNAc(b1-4)][GlcNAc(b1-2)Man(a1-6)]Man(b1-4)GlcNAc(b1-4)GlcNAc
# How it was run: as §1
# [4] = biological target: GlcNAc(b1-2)Man(a1-3)[GlcNAc(b1-4)][GlcNAc(b1-2)Man(a1-6)]Man(b1-4)GlcNAc(b1-4)[Fuc(a1-6)]GlcNAc
# How it was run: as §1
# [5] = biological target: GlcNAc(b1-2)[GlcNAc(b1-4)]Man(a1-3)[GlcNAc(b1-4)][GlcNAc(b1-2)[GlcNAc(b1-6)]Man(a1-6)]Man(b1-4)GlcNAc(b1-4)GlcNAc
# How it was run: as §1
# [6] = biological target: GlcNAc(b1-3)Gal(b1-3)GalNAc
# How it was run: as §1
# [7] = biological target: GlcNAc(b1-3)Gal(b1-4)GlcNAc
# How it was run: as §1
# [8] = biological target: GlcNAc(b1-3)Gal(b1-4)GlcNAc(b1-3)Gal(b1-4)GlcNAc(b1-2)[GlcNAc(b1-3)Gal(b1-4)GlcNAc(b1-3)Gal(b1-4)GlcNAc(b1-6)]Man(a1-6)[GlcNAc(b1-3)Gal(b1-4)GlcNAc(b1-3)Gal(b1-4)GlcNAc(b1-2)Man(a1-3)]Man(b1-4)GlcNAc(b1-4)[Fuc(a1-6)]GlcNAc
# How it was run: as §1
# [9] = biological target: GlcNAc(b1-3)Gal(b1-4)GlcNAc(b1-3)Gal(b1-4)GlcNAc(b1-3)Gal(b1-4)GlcNAc(b1-2)[GlcNAc(b1-3)Gal(b1-4)GlcNAc(b1-3)Gal(b1-4)GlcNAc(b1-3)Gal(b1-4)GlcNAc(b1-6)]Man(a1-6)[GlcNAc(b1-3)Gal(b1-4)GlcNAc(b1-3)Gal(b1-4)GlcNAc(b1-3)Gal(b1-4)GlcNAc(b1-2)Man(a1-3)]Man(b1-4)GlcNAc(b1-4)[Fuc(a1-6)]GlcNAc
# How it was run: as §1
# [10] = biological target: GlcNAc(b1-3)Gal(b1-4)GlcNAc(b1-3)Gal(b1-4)GlcNAc(b1-3)Gal(b1-4)GlcNAc(b1-3)Gal(b1-4)GlcNAc(b1-2)Man(a1-3)[GlcNAc(b1-3)Gal(b1-4)GlcNAc(b1-3)Gal(b1-4)GlcNAc(b1-3)Gal(b1-4)GlcNAc(b1-3)Gal(b1-4)GlcNAc(b1-2)Man(a1-6)]Man(b1-4)GlcNAc(b1-4)GlcNAc
# How it was run: as §1
# [11] = biological target: GlcNAc(b1-3)Gal(b1-4)GlcNAc(b1-3)Gal(b1-4)GlcNAc(b1-3)Gal(b1-4)GlcNAc(b1-3)Gal(b1-4)GlcNAc(b1-2)[GlcNAc(b1-3)Gal(b1-4)GlcNAc(b1-3)Gal(b1-4)GlcNAc(b1-3)Gal(b1-4)GlcNAc(b1-3)Gal(b1-4)GlcNAc(b1-6)]Man(a1-6)[GlcNAc(b1-3)Gal(b1-4)GlcNAc(b1-3)Gal(b1-4)GlcNAc(b1-3)Gal(b1-4)GlcNAc(b1-3)Gal(b1-4)GlcNAc(b1-2)Man(a1-3)]Man(b1-4)GlcNAc(b1-4)[Fuc(a1-6)]GlcNAc
# How it was run: as §1
# [12] = biological target: GlcNAc(b1-3)[GlcNAc(b1-6)]GalNAc
# How it was run: as §1
# [13] = biological target: Man(a1-2)Man(a1-2)Man(a1-6)[Man(a1-3)]Man
# How it was run: as §1
# [14] = biological target: Man(a1-2)Man(a1-3)[Man(a1-2)Man(a1-6)]Man(a1-6)[Man(a1-2)Man(a1-2)Man(a1-3)]Man
# How it was run: as §1
# [15] = biological target: Man(a1-3)[Man(a1-6)]Man(b1-4)GlcNAc(b1-4)GlcNAc
# How it was run: as §1
# [16] = biological target: Neu5Ac(a2-3)Gal(b1-3)GlcNAc(b1-2)[Neu5Ac(a2-3)Gal(b1-3)GlcNAc(b1-4)]Man(a1-6)[Neu5Ac(a2-3)Gal(b1-3)GlcNAc(b1-2)Man(a1-3)]Man(b1-4)GlcNAc(b1-4)GlcNAc
# How it was run: as §1
# [17] = biological target: Neu5Ac(a2-3)Gal(b1-4)[Fuc(a1-3)]GlcNAc
# How it was run: as §1
# [18] = biological target: Neu5Ac(a2-3)GalNAc(b1-4)GlcNAc
# How it was run: as §1
# [19] = biological target: Neu5Ac(a2-3)[GalNAc(b1-4)]Gal(b1-4)GlcNAc
# How it was run: as §1
# [20] = biological target: Neu5Ac(a2-6)Gal(b1-3)GlcNAc(b1-3)[Gal(b1-4)GlcNAc(b1-6)]Gal(b1-4)Glc
# How it was run: as §1
# [21] = biological target: Neu5Ac(a2-6)Gal(b1-4)GlcNAc
# How it was run: as §1
# [22] = biological target: Neu5Ac(a2-6)Gal(b1-4)GlcNAc(b1-2)Man(a1-3)[Man(a1-6)]Man(b1-4)GlcNAc(b1-4)GlcNAc
# How it was run: as §1
# [23] = biological target: Neu5Ac(a2-6)Gal(b1-4)GlcNAc(b1-3)Gal(b1-4)GlcNAc(b1-3)Gal(b1-4)GlcNAc(b1-2)Man(a1-3)[Neu5Ac(a2-6)Gal(b1-4)GlcNAc(b1-3)Gal(b1-4)GlcNAc(b1-3)Gal(b1-4)GlcNAc(b1-2)Man(a1-6)]GalNAc
# How it was run: as §1
# [24] = biological target: Neu5Ac(a2-6)Gal(b1-4)GlcNAc(b1-6)[Gal(b1-3)GlcNAc(b1-3)]Gal(b1-4)Glc
# How it was run: as §1
# [25] = biological target: Neu5Ac(a2-6)GalNAc(b1-4)GlcNAc6S
# How it was run: as §1
# Neu5Ac(b2-6)GalNAc = biological target: Neu5Ac(b2-6)GalNAc
# How it was run: as §1
# [26] = biological target: Neu5Gc(a2-3)Gal(b1-4)GlcNAc
# How it was run: as §1
binder,measurement,setting,value
B1,glycan array binding signal (z-score),Gal6S(b1-3)GlcNAc6S,-0.227
same,glycan array binding signal (z-score),[1],-0.419
same,glycan array binding signal (z-score),[2],0.011
same,glycan array binding signal (z-score),[3],0.686
same,glycan array binding signal (z-score),[4],-0.623
same,glycan array binding signal (z-score),[5],-0.839
same,glycan array binding signal (z-score),[6],0.088
same,glycan array binding signal (z-score),[7],-0.175
same,glycan array binding signal (z-score),[8],1.97
same,glycan array binding signal (z-score),[9],2.12
same,glycan array binding signal (z-score),[10],1.56
same,glycan array binding signal (z-score),[11],1.97
same,glycan array binding signal (z-score),[12],0.522
same,glycan array binding signal (z-score),[13],-0.239
same,glycan array binding signal (z-score),[14],0.07
same,glycan array binding signal (z-score),[15],-0.516
same,glycan array binding signal (z-score),[16],0.118
same,glycan array binding signal (z-score),[17],-0.785
same,glycan array binding signal (z-score),[18],-0.208
same,glycan array binding signal (z-score),[19],-0.447
same,glycan array binding signal (z-score),[20],-0.697
same,glycan array binding signal (z-score),[21],-0.538
same,glycan array binding signal (z-score),[22],0.308
same,glycan array binding signal (z-score),[23],1.99
same,glycan array binding signal (z-score),[24],0.132
same,glycan array binding signal (z-score),[25],0.676
same,glycan array binding signal (z-score),Neu5Ac(b2-6)GalNAc,-0.883
same,glycan array binding signal (z-score),[26],-0.079
